# Measured values as given in PubChem BioAssay (NCI).
# About 83,000 compounds went through this panel and 20% of them were active in at least one assay; those are over-represented in the sample as a whole.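 Single-dose data. Exposure time 48 hours. Values below 10 considered active.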 Unmarked numbers belong to inactive results. Activity calls are given as the source filed them.
# How the values were obtained:
# Test in all cases: NCI-60 one-dose screen, 48 h (100 = growth as untreated, 0 = no growth, -100 = all killed)
# Conditions in all cases: 10 µM unless noted
# SK-MEL-2 melanoma = test system: SK-MEL-2 melanoma
# EKVX NSCLC = test system: EKVX NSCLC
# SN12C renal = test system: SN12C renal
# UO-31 renal = test system: UO-31 renal
# TK-10 renal = test system: TK-10 renal
# ACHN renal = test system: ACHN renal
# CAKI-1 renal = test system: CAKI-1 renal
# CCRF-CEM leukemia = test system: CCRF-CEM leukemia
# MOLT-4 leukemia = test system: MOLT-4 leukemia
# SR leukemia = test system: SR leukemia
# RPMI-8226 leukemia = test system: RPMI-8226 leukemia
# OVCAR-5 ovarian = test system: OVCAR-5 ovarian
# OVCAR-4 ovarian = test system: OVCAR-4 ovarian
# SK-OV-3 ovarian = test system: SK-OV-3 ovarian
# IGROV1 ovarian = test system: IGROV1 ovarian
# OVCAR-3 ovarian = test system: OVCAR-3 ovarian
# NCI/ADR-RES ovarian = test system: NCI/ADR-RES ovarian
# A498 renal = test system: A498 renal
# OVCAR-8 ovarian = test system: OVCAR-8 ovarian
# HS 578T breast = test system: HS 578T breast
SMILES,growth (SK-MEL-2 melanoma),growth (EKVX NSCLC),growth (SN12C renal),growth (UO-31 renal),growth (TK-10 renal),growth (ACHN renal),growth (CAKI-1 renal),growth (CCRF-CEM leukemia),growth (MOLT-4 leukemia),growth (SR leukemia),growth (RPMI-8226 leukemia),growth (OVCAR-5 ovarian),growth (OVCAR-4 ovarian),growth (SK-OV-3 ovarian),growth (IGROV1 ovarian),growth (OVCAR-3 ovarian),growth (NCI/ADR-RES ovarian),growth (A498 renal),growth (OVCAR-8 ovarian),growth (HS 578T breast)
[Cl-].[Rh+3].c1ccc(-c2ccnc3c2ccc2c(-c4ccccc4)ccnc23)cc1.c1ccc(-c2ccnc3c2ccc2c(-c4ccccc4)ccnc23)cc1.c1ccc(-c2ccnc3c2ccc2c(-c4ccccc4)ccnc23)cc1,95.9%,81.1%,85.8%,51.4%,107%,93.6%,86.1%,76.2%,104%,89.4%,91.1%,-2.79% (active),84.8%,77.9%,66.5%,69.8%,95.7%,–,–,–
CCCCCCCCCCCC[n+]1ccccc1 (tested in a mixture with another compound),-83.5% (active),-20.5% (active),-15.9% (active),1.25% (active),-47.5% (active),22.2%,–,-2.6% (active),-30.6% (active),–,-56.2% (active),-22.6% (active),4% (active),-18.4% (active),–,-63.1% (active),55.3%,42%,-30.2% (active),-28.7% (active)
NC(=S)N/N=C/c1ncccc1O,103%,44.1%,20.5%,1.36% (active),71.2%,10.7%,15.1%,1.76% (active),4.88% (active),12.1%,11.3%,-8.61% (active),35.2%,47.3%,-11.2% (active),–,-27.4% (active),–,–,–
Nc1cc(-c2ccccc2)ccc1O,120%,96.4%,104%,93.4%,127%,104%,–,37.2%,25.1%,28.7%,-11.7% (active),104%,91.4%,113%,115%,–,88.4%,93%,62.7%,–
NCCCN(CCCN)CCCNCc1c2ccccc2c(CNCCCN(CCCN)CCCN)c2ccccc12,100%,89.4%,110%,72.4%,97.5%,100%,–,102%,98.8%,96.6%,91.7%,108%,99.8%,100%,114%,107%,93.9%,95.4%,98.5%,92.6%
O=C(OC12CC3CC(CC(C3)C1)C2)c1ccc(NCc2cc(O)ccc2O)cc1,-19.9% (active),-67.9% (active),-3.25% (active),-100% (active),-95.9% (active),-89.7% (active),-92.5% (active),-23.7% (active),-19.5% (active),-19.4% (active),-36% (active),-63.4% (active),-85.5% (active),45.7%,–,-90.3% (active),-79.1% (active),–,–,–
CCCCCCCCCCCC[N+]1(CCCCCCCCCCCC)CCCC(C)C1 (stereo not drawn),-96.5% (active),-51.7% (active),-72.4% (active),-100% (active),-79.3% (active),-78.5% (active),–,-56.7% (active),-62.6% (active),–,-63.1% (active),-98.3% (active),-86.3% (active),-96.2% (active),–,-88.7% (active),19.6%,-88.4% (active),-92.1% (active),-40.8% (active)
CC(=O)c1c(O)c(C)c(O)c2c1OC1=CC(=O)C(C(C)=O)C(=O)C12C (stereo not drawn),83.7%,51.9%,143%,58.7%,103%,89%,74.2%,–,71.9%,58%,41.6%,88.3%,–,98.8%,69.9%,–,63.4%,76.3%,92.7%,–
CCN1/C(=C/C(C)=C/c2sc3ccc4ccccc4c3[n+]2CC)Sc2ccc3ccccc3c21,-93.5% (active),-90.8% (active),-84.9% (active),-89.8% (active),-97.3% (active),-97.2% (active),-97.9% (active),–,-43.6% (active),–,-58.1% (active),-91.7% (active),-76.9% (active),-99% (active),-88.4% (active),-94.5% (active),-19.3% (active),-98.3% (active),-68.7% (active),-66.8% (active)
